The list is not random: actives were taken first. Their share in the collection is about 19%.
TDP1 cell noCPT – qHTS for Inhibitors of human tyrosyl-DNA phosphodiesterase 1 (TDP1): qHTS in cells in absence of CPT; DT40 Tdp1-/- hTDP1 cells, no CPT, ATP luminescence, 48 h; Potency, µM (highest dose often 46.2 µM), for inactives: at the highest dose activity change, negative = growth inhibition, most hits filed as inhibitors; hit rate 15% among 420,000; AID 686978, 2013; further: potency means the concentration at half of the fitted maximal effect; nearly all actives have a fitted effect of over 55% in size
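Growth of hTDP1-complemented DT40 Tdp1-knockout cells is measured by ATP luminescence after at least 48 hr compound exposure at 37 °C, with DMSO substituting for the 20 nM CPT used in the parallel screen.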
HT1080-NT tox – kills 2HG-producing HT-1080-NT fibrosarcoma cells | HT-1080-NT fibrosarcoma viability, CellTiter-Glo ATP luminescence, 48 h | Potency, µM (top dose mostly 46.1 µM), without a hit: at the highest dose activity, negative = less viability, actives largely listed as cytotoxic | hit rate 1.6% among 360,000;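 further: NT is the 2HG producing partner of a matched IDH1 knockdown line; potency means the concentration at half of the fitted maximal effect; 0% = DMSO-treated cells and -100% = media-only wells without cells; nearly all actives have a fitted effect of over 55% in size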
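Fibrosarcoma NT cells, 750 per well in 5% FBS RPMI, were exposed to compound for 48 hours. Viability: CellTiter-Glo luminescence.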
IL-1B inflam inh – blocks inflammasome-driven IL-1 beta release. THP-1 LPS/ATP IL-1B secretion, AlphaLISA, 16 h; hits give low values. hit rate 4.7% among 360,000. activity change, % at 57.5 µM; in the data active means activity change below about -50%; inconclusive means mostly about -30% to -49%
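Secreted IL-1B measured by AlphaLISA bead assay after 16 h compound exposure of THP-1 cells; compounds (final up to 57.5 uM) added 1 h before LPS (250 ng/mL) and ATP (1.25 mM) stimulation; lower signal means less secretion.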
HT1080 IDH1KD tx – toxicity to HT-1080 IDH1 knockdown cells (counter line); HT-1080 IDH1 knockdown viability, ATP luminescence, 48 h; AID 686971; hit rate 2% among 360,000; Potency, µM (top dose mostly 46.1 µM), without a hit: top-dose activity, negative = toxicity, actives largely listed as cytotoxic;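 further: potency means the concentration at half of the fitted maximal effect; 0% = DMSO wells and -100% = cell-free medium wells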
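CellTiter-Glo luminescence after 48 h compound exposure at 37 degrees C of IDH1-knockdown HT-1080 cells in 5% FBS RPMI. %Activity scaled between DMSO wells and cell-free media wells, with curves fitted and assigned curve classes.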
DT40 TDP1 CPT – growth inhibition of DT40 Tdp1-/-;hTDP1 cells with camptothecin (screen for TDP1 inhibitors); chicken DT40 Tdp1-/-;hTDP1 cells + 20 nM CPT, ATP luminescence, 48 h; hit rate 12% among 420,000; Potency, µM (doses to about 46.2 µM), without a hit: at the top dose activity change, negative = growth inhibition, usual class: inhibitors; further: potency means the concentration at half of the fitted maximal effect; nearly all actives have a fitted effect of over 55% in size
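Chicken DT40 Tdp1-/- cells complemented with human TDP1, 400 cells/well, exposed to compounds plus 20 nM camptothecin for at least 48 h at 37 C; viability read as ATP content by CellTiter-Glo luminescence.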
Numbers without * were called inactive; ? = inconclusive; · = no result shown; [ ] = remark or other dose. Unless noted, the call rests on the fitted dose curve; in most records, active means well fitted curve in the direction sought with a large enough effect; inconclusive means small, poorly fitted or top-dose-only effect, or another doubt; inactive means no such curve, though single readings can be large; an effect the other way counts as inactive or inconclusive. Unless noted, on the % scale 0 is the no-effect control and ±100 the full control effect.

SMILES	TDP1 cell noCPT	HT1080-NT tox	IL-1B inflam inh	HT1080 IDH1KD tx	DT40 TDP1 CPT
CS(=O)(=O)N1CCc2cc(C(=O)N3CCN(c4ccc(F)cc4)CC3)ccc21	20.6µM*	-22.2%	-11.5	-1.9%	?
O=C(NCCCCCCNC(=O)c1ccccc1O)c1ccccc1O	20.6µM*	-0.2%	-25.4	-19.4%	?
O=C(NC(Cc1cc(=O)[nH]c2ccccc12)C(=O)O)c1ccc(Cl)cc1 (stereo unspecified)	-10.0%	·	·	·	15.5%
COc1cc(-c2noc(C)c2/C=C/c2ccc(OC(C)=O)cc2)cc(OC)c1OC	0.82µM*	0.366µM*	67.4	0.517µM*	0.731µM*
O=C(NCc1ccc(Cl)cc1)c1n[nH]c([N+](=O)[O-])c1Cl	?	-1.2%	8.8	3.1%	-28.6%
C=CCNC(=O)NC(=O)CSc1nnc(C(F)(F)F)n1C	-117.8%	3.7%	54.7	12.4%	-109.1%
Cc1nc2ccc(NC(=O)c3cccc(S(=O)(=O)N(C)c4ccccc4)c3)cc2s1	6.51µM*	?	37.4	?	3.66µM*
CCOC(=O)C1=C(CN2CCCCCC2)NC(=O)NC1c1ccc2c(c1)OCO2 (stereo unspecified)	?	17.7%	0.0	7.5%	-25.0%
O=C(CSc1nc2ccsc2c(=O)n1Cc1ccccc1F)NCc1ccccc1	?	·	·	·	-23.2%
Cc1cc(N2CCN(C(=O)c3cccs3)CC2)c(F)cc1[N+](=O)[O-]	5.17µM*	-1.5%	-5.2	-1.8%	10.3µM*
CC(C)C1N=C(c2ccc3c(c2)OCO3)CC(c2ccccc2O)N1 (stereo unspecified)	4.61µM*	?	-18.6	?	5.17µM*
Cc1ccc(NC(=O)CNC(=O)c2cccc(C)c2)nc1	-22.3%	14.0%	26.3	-1.0%	-1.8%
C=CCC(=O)NC1CC(C)(C)Cc2c1cnn2-c1ccccc1C (stereo unspecified)	-25.3%	0.1%	9.2	-9.1%	?
COc1cc(OC)cc(OCC(O)Cn2cnc3cc(C)c(C)cc32)c1 (stereo unspecified)	16.4µM*	1.5%	-5.1	-5.4%	?
CN(C)C(=O)CCc1nc(-c2ccc(C(C)(C)C)cc2)no1	20.6µM*	-7.2%	-14.6	-6.3%	16.4µM*
CN1CCCCC1(C)C(=O)NCc1cc(Cl)ccc1F (stereo unspecified)	3.8%	18.1%	10.7	7.8%	4.6%
Cc1ccnc(SCC(=O)Nc2cc(C)on2)n1	-4.5%	-2.1%	28.7	0.9%	-5.7%
COc1cc(C(=O)NC(c2ccccc2Cl)c2cc(Cl)c3cccnc3c2O)cc(OC)c1OC (stereo unspecified)	20.6µM*	·	·	·	13µM*
COc1cc(C(C)=O)ccc1OCCCOc1cccc2cccnc12	?	-17.5%	-11.0	-19.1%	18.4µM*
CC(O)(COc1ccccc1)c1ccc2c(c1)CN(Cc1cccn1-c1ccccn1)CCO2 (stereo unspecified)	16.4µM*	·	·	·	-11.2%[9.04 µM]
Cc1ccc(NC(=O)CN2CCCC2)cc1Br	3.7%	-7.0%	-9.7	-1.0%	-2.0%
COc1c(C(=O)Nc2ccc(Cc3ccncc3)cc2)ccc2ccccc12	23.1µM*	-10.4%	-14.1	-20.7%	?
COC(=O)c1ccc(OCC2c3cc(OC)c(OC)cc3CCN2C(=O)c2ccccc2F)cc1 (stereo unspecified)	18.4µM*	·	·	·	?
CC(C)(C)NC(=O)CN(Cc1cccs1)C(=O)CCN1CCc2ccccc21	-21.5%	3.4%	7.1	-0.9%	?
OCCNc1nc(NCCC2=CCCCC2)nc(N2CCOCC2)n1	20.6µM*	-0.6%	-4.5	-12.7%	20.6µM*
CCOC(=O)C1=C(CN2CCC(C)CC2)NC(=O)NC1c1ccc(F)cc1 (stereo unspecified)	-25.9%	·	·	·	-5.1%

Source: PubChem BioAssay (National Center for Advancing Translational Sciences (NCATS))
